Data on ten compounds can be found in PubChem BioAssay.

Each structure is given as a SMILES string. Activity calls are given as the source filed them.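 The calls were made as follows, unless noted: active = NADPH fluorescence slope more negative than the mean of all samples by about 3 SD, 99.7% confidence; inactive = the rest.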

Assay [1] in a line: inhibitors of E-selectin induction by TNFa, primary screen, imaging, HUVEC, immunofluorescence, MLSMR starter and 10KST1 sets (AID 487;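 active = visually confirmed hit in the image check and inhibition above 20%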;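 as to inhibition: signal is fraction of cell area covered by stained E-selectin grains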;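 as to nuclei count: 100% = median nuclei count of all wells on the same plate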). The settings on record: HUVEC TNFalpha-induced E-selectin immunofluorescence imaging, at 2 µM; inhibition: stronger effect = higher value; nuclei count: measured here: cell number, toxicity.
Assay [2] in a line: DUSP6 inhibitors restoring Erk phosphorylation by chemical complementation, primary imaging in DUSP6-transfected HeLa (AID 609;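 active = compounds giving at least 50% inhibition in the cell-based MKP-3 phosphatase rescue imaging test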;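 as to inhibition: phospho-Erk level distribution per well compared with pooled transfected vehicle control wells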). The conditions noted are these: HeLa MKP-3 transfected, phospho-Erk imaging KS statistic, at 10 µM, cells stimulated with TPA for 15 min.
Assay [3] addresses Dual specificity protein phosphatase 6 (Homo sapiens) (UniProt Q16828). The assay is described as above. The conditions noted are these: HeLa MKP-3 transfected, phospho-Erk imaging KS statistic; at 10 µM; stronger effect = higher value; cells stimulated with TPA for 15 min.
In assay [4] the target is Voltage-gated potassium channel subunit beta-2 (Rattus norvegicus) (UniProt P62483). Kind of assay: KvBeta enzyme negative modulators, primary screen, biochemical, NADPH fluorescence (AID 622;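 active = fluorescence slope higher than the sample average by over 3 SD, cut at about -0.22 in these data, passing the limit was not always enough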;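 also: slope of raw intensity against log time taken from 70 to 1610 s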). The settings on record: recombinant KvBeta, 4-cyanobenzaldehyde reduction, at 10 µM, stronger effect = higher value.
Assay [5] shares this target. Kind of assay: KvBeta positive modulators, primary screen, biochemical, NADPH fluorescence (AID 623).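 Also: fluorescence intensity change per second fitted from 20 to 320 s.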 The conditions noted are these: Recombinant KvBeta, NADPH fluorescence decrease slope, 10 min; at 10 µM; stronger effect = lower value.
In assay [6] the target is Muscarinic acetylcholine receptor M4 (Homo sapiens) (UniProt P08173). Kind of assay: compounds altering M4/GIRK thallium flux, either direction, primary screen, M4 allosteric agonist project, cell-based, HEK293 M4/GIRK, BTC-AM (AID 625;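 active = fluorescence slope after compound addition differing from the mean of all tested samples at 99.7% confidence, mostly higher but some lower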;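 also: thallium influx through GIRK channels coupled to M4 in HEK293 cells with BTC-AM dye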). The conditions noted are these: at 10 µM, actives lie on both sides.
Assay [7] is described as follows: inhibitors of larval lipid processing in zebrafish, primary screen, whole organism, PED6 fluorescence, gall bladder and intestine (AID 686;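 active = a full or partial loss of lipid-probe fluorescence in the fish gall bladder, intestine or both, judged by eye; inactive = no fluorescence loss, or compound toxic to the fish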;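 also: larvae 5 to 7 days old with five fish per well; signal comes from phospholipase A2 cleavage of quenched PED6 carried via bile; overnight exposure to compound and PED6 before scoring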). The settings on record: Zebrafish larvae PED6 lipid processing, fluorescence scoring; screened at 20 µM (by protocol).
Assay [8] is described as follows: inhibitors of Chlamydomonas gravitaxis, primary screen, whole organism, Chlamydomonas reinhardtii, WT vs cilia-less mutant, absorbance, 96-well (AID 463189;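 active = inhibition at or above 50% relative to wild type and mutant plate controls; inactive = inhibition below 50%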;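 also: 0% = wild type cc124 cells in DMSO and 100% = ciliumless bld1 mutant cells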). The settings on record: OD600 absorbance, 2 days, at 10 µM, stronger effect = higher value.
Where [9] appears, read: measured here: cell density z-score.
The mark [10] stands for this setting: measured here: nuclear c-Myc green intensity z-score.
Where [11] appears, read: measured here: nuclear pErk red intensity z-score, stronger effect = higher value.

Muscarinic acetylcholine receptor M4 (Homo sapiens), sequence (P08173 whole entry, looked up): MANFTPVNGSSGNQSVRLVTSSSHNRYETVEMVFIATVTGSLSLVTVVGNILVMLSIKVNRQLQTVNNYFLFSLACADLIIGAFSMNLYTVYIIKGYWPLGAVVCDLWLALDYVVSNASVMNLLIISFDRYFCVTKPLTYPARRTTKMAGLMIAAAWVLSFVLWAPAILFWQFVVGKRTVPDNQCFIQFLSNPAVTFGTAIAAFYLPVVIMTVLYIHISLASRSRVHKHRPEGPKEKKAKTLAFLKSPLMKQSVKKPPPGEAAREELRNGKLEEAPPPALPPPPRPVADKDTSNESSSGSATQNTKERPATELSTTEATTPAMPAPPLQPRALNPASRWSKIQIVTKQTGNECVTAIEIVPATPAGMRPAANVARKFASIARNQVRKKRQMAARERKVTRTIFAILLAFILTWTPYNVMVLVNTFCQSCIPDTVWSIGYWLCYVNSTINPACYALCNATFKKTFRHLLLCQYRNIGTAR
Voltage-gated potassium channel subunit beta-2 (Rattus norvegicus), sequence (P62483 whole entry, looked up): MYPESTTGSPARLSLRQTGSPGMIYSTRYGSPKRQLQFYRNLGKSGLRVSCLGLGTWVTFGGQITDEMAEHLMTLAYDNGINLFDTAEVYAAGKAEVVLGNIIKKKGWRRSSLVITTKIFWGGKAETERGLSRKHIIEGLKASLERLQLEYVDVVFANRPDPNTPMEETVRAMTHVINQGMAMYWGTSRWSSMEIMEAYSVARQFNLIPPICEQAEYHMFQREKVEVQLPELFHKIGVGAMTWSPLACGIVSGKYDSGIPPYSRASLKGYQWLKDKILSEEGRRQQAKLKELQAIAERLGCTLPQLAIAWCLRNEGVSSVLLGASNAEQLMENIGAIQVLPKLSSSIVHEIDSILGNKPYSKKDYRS
Dual specificity protein phosphatase 6 (Homo sapiens), sequence (Q16828 whole entry, looked up): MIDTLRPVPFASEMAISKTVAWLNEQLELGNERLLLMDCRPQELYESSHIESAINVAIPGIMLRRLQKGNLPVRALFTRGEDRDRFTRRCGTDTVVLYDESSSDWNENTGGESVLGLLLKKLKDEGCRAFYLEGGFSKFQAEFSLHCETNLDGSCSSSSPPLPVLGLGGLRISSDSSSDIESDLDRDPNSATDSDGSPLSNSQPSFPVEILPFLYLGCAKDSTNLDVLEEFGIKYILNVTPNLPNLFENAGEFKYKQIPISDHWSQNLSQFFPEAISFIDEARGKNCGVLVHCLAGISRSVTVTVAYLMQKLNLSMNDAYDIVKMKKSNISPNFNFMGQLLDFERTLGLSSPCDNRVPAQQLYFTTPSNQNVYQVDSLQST

Take `COc1ccc(C(=O)N2CCCC(c3ccccc3)C2)cc1` (stereo not given): the results for the inhibition in assay [1], in assay [3] and in assay [8] were -91.1% (inactive), -7.79% (inactive) and 8.1% (inactive), respectively. In assay [1], this compound came in with a nuclei count of 167%. Besides, the results for the z-score in assay [2] (setting [9]), in assay [2] (setting [10]) and in assay [2] (setting [11]) were -0.133, 0.389 and 0.742, respectively. Further, the fluorescence slope in assay [4] is -0.406 (inactive); in assay [6], 0.00466 (inactive). Besides, the NADPH fluorescence slope in assay [5] was -4.3e-05 (inactive). Besides, the compound was called inactive in assay [7].

Consider `COc1ccc(C(=O)C2CCCCC2=O)cc1` (stereo not given), for which the inhibition in assay [1] is 43.3% (inactive); in assay [3] it was -2.07% (inactive); in assay [8], 20% (inactive). The compound also came in with a nuclei count in assay [1] of 127%. For the same compound, the z-score in assay [2] (setting [9]) is -0.682; in assay [2] (setting [10]), -0.8; in assay [2] (setting [11]) it was 1.6. Moreover, the fluorescence slope is -0.407 (inactive) in assay [4] and 0.00364 (inactive) in assay [6]. Also, the NADPH fluorescence slope in assay [5] is -7e-05 (inactive). Besides, the compound was classed as inactive in assay [7].

Regarding `CC(C)CCOc1ccc(Cl)cc1CN1CCOCC1`, the values for the inhibition in assay [1], in assay [3] and in assay [8] were -12.9% (inactive), -3.98% (inactive) and 106% (active), respectively. The compound further displayed a nuclei count in assay [1] of 146%. Further, the z-score in assay [2] (setting [9]) was -1.08; in assay [2] (setting [10]), -0.136; in assay [2] (setting [11]), -0.739. For the same compound, the fluorescence slope in assay [4] was -0.378 (inactive); in assay [6] it was 0.00465 (inactive). Further, the NADPH fluorescence slope in assay [5] was -7.1e-06 (inactive). In addition, in assay [7], the outcome was “inactive; toxic”.

Turning to `CN(CCOC(=O)c1cccc(Br)c1)C(C)(C)C`, the inhibition in assay [1] is -47% (inactive); in assay [3] it was 7.48% (inactive); in assay [8], 30.2% (inactive). Also, the nuclei count in assay [1] is 134%. Also, the z-score was -0.456 in assay [2] (setting [9]), 0.868 in assay [2] (setting [10]) and 2.16 in assay [2] (setting [11]). The fluorescence slope is -0.405 (inactive) in assay [4] and 0.00522 (inactive) in assay [6]. Besides, the NADPH fluorescence slope in assay [5] was -4e-05 (inactive). For the same compound, the result in assay [7] was inactive.

Consider `COc1cc(C(=O)NCC(=O)n2nc(C)cc2C)cc(OC)c1OC`, for which the inhibition was 19% (inactive) in assay [1], 20.8% (inactive) in assay [3] and -4.24% (inactive) in assay [8]. In assay [1], this compound came in with a nuclei count of 141%. Also, the z-score was 1.48 in assay [2] (setting [9]), 0.2 in assay [2] (setting [10]) and -2.19 in assay [2] (setting [11]). Moreover, the fluorescence slope in assay [4] is -0.389 (inactive); in assay [6], 0.00583 (inactive). Further, the NADPH fluorescence slope in assay [5] was 7.5e-06 (inactive). For the same compound, the outcome in assay [7] is “inactive; toxic”.

In the case of `CCC(=O)Oc1oc(-c2ccccc2)nc1C=Nc1ccccc1OC`, the results for the inhibition in assay [1], in assay [3] and in assay [8] were -41.7% (inactive), 9.39% (inactive) and 10.5% (inactive), respectively. Besides, in assay [1], the nuclei count worked out at 161%. Besides, the z-score came out at 0.687 in assay [2] (setting [9]), 0.248 in assay [2] (setting [10]) and 1.48 in assay [2] (setting [11]). Besides, the fluorescence slope in assay [4] was -0.381 (inactive); in assay [6], 0.00681 (inactive). The NADPH fluorescence slope in assay [5] was -4.4e-05 (inactive). In assay [7], the compound was classed as inactive.

Regarding `C=C(Br)CN1CCN(CC(=C)Br)CC1`, the inhibition is -179% (inactive) in assay [1], 17% (inactive) in assay [3] and 5.24% (inactive) in assay [8]. Further, the nuclei count in assay [1] worked out at 175%. The z-score in assay [2] (setting [9]) is 2.33; in assay [2] (setting [10]) it was -0.834; in assay [2] (setting [11]), -0.983. The results for the fluorescence slope in assay [4] and in assay [6] were -0.428 (inactive) and 0.00828 (inactive), respectively. Besides, in assay [5], the NADPH fluorescence slope was -2.9e-05 (inactive). The result in assay [7] was inactive.

Regarding `CN1CC(=O)Nc2ccc(F)cc2C1=O`, the inhibition is -12.8% (inactive) in assay [1], 7.48% (inactive) in assay [3] and -6.78% (inactive) in assay [8]. Further, in assay [1], the nuclei count came out at 108%. The z-score in assay [2] (setting [9]) is -0.408; in assay [2] (setting [10]) it was 1.54; in assay [2] (setting [11]), -1.19. In addition, the results for the fluorescence slope in assay [4] and in assay [6] were -0.414 (inactive) and 0.0056 (inactive), respectively. Further, the NADPH fluorescence slope in assay [5] was -5.5e-06 (inactive). For the same compound, in assay [7], the result was inactive.

For `c1ccc2c(c1)nc(CN1CCOCC1)n1c3ccccc3nc21`, the values for the inhibition in assay [1], in assay [3] and in assay [8] were -88% (inactive), -3.98% (inactive) and -4.79% (inactive), respectively. Further, the nuclei count in assay [1] turned out to be 174%. Moreover, the results for the z-score in assay [2] (setting [9]), in assay [2] (setting [10]) and in assay [2] (setting [11]) were -0.838, -0.224 and 1.09, respectively. Besides, the fluorescence slope in assay [4] was -0.309 (inactive); in assay [6], 0.00659 (inactive). Further, in assay [5], the NADPH fluorescence slope is -2.8e-05 (inactive). Further, the call in assay [7] was inactive.

For the compound `COc1cccc(N2CCN(c3ncnc4c3[nH]c3ccccc34)CC2C)c1` (stereo not given), the figures for the inhibition in assay [1], in assay [3] and in assay [8] were 72.8% (inactive), -7.93% (inactive) and 57% (active), respectively. The same compound came in with a nuclei count in assay [1] of 102%. The z-score in assay [2] (setting [9]) is -0.905; in assay [2] (setting [10]) it was -0.691; in assay [2] (setting [11]), 2.95. The fluorescence slope is -0.41 (inactive) in assay [4] and 0.00483 (inactive) in assay [6]. Besides, the NADPH fluorescence slope in assay [5] is -8e-06 (inactive). In addition, the call in assay [7] was inactive.
